Assay outcomes: PubChem BioAssay, National Center for Advancing Translational Sciences (NCATS)
Compounds with a hit are over-represented: about 2.4% of the library has one in this group of screens.
POLI inh = qHTS for Inhibitors of Polymerase Iota. DNA polymerase iota (Homo sapiens), Q9UNA4. Pol iota fluorescent replication assay, 10 min. Potency, µM (doses to about 115 µM), for the others: at the highest dose activity, negative = inhibition, usual class: inhibitors. actives 1% (n = 390,000)
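Fluorescent replication assay read twice, at 0 min and 10 min after adding 50 nM (final) substrate. Enzyme (10 nM) and compounds were first incubated 15 min at room temperature; enzyme-free buffer wells were negative controls.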
POLB inh = qHTS Assay for Inhibitors of DNA Polymerase Beta. P06746. Pol beta primer extension/strand displacement, fluorescence kinetic. Potency, µM (highest dose often 114 µM), for the others: at the top dose activity change, negative = inhibition, hits mostly inhibitors. actives 1.3% (n = 340,000). AID 485314, 2010; note: % is set by controls: 0 for no effect and ±100 for the full control effect
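Preincubation: enzyme (10 nM) with compound, 15 min, RT. Reaction: substrate added to 50 nM final. Reads: 0 and 10 min. Analysis: normalized, Hill fit.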
WRN helicase inh = qHTS for Inhibitors of WRN Helicase. Potency, µM (series often up to 114 µM), without a hit: top-dose activity change, negative = inhibition, hits mostly inhibitors. WRN helicase unwinding, fluorescent forked duplex, kinetic. Bifunctional 3'-5' exonuclease/ATP-dependent helicase WRN (Homo sapiens), Q14191. actives 0.46% (n = 360,000); note: % is set by controls: 0 for no effect and ±100 for the full control effect; nearly all actives have a fitted effect of over 55% in size
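Enzyme (20 nM final) and test compound sit together 15 min at room temperature before substrate addition. Substrate is a single-forked duplex oligonucleotide (100 nM) labelled with fluorophore and quencher, with 2 mM ATP; helicase unwinding raises red fluorescence, read kinetically.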
FEN1 inh = qHTS Assay for the Inhibitors of Human Flap endonuclease 1 (FEN1). Recombinant FEN1 flap cleavage, fluorescence, 15 min. actives 0.35% (n = 390,000). P39748. Potency, µM (titrated, usually from 114 µM), for inactives: at the top dose activity change, negative = inhibition, usual class: inhibitors. AID 588795, 2011; note: % is set by controls: 0 for no effect and ±100 for the full control effect; nearly all actives have a fitted effect of over 65% in size
Target sequence (P39748 whole entry, looked up): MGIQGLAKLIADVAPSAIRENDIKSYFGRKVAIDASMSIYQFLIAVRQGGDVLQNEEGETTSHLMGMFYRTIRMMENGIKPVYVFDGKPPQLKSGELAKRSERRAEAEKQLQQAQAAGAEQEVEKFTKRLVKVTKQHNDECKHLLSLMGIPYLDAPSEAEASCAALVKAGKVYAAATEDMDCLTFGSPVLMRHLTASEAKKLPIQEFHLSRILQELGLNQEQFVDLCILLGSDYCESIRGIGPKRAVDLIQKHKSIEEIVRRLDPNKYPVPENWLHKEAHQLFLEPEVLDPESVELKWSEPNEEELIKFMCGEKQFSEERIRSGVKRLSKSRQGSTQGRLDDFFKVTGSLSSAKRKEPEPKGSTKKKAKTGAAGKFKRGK
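Read-out was taken twice, immediately and after 15 min, following addition of 50 nM substrate to 10 nM FEN1 that had sat with test compound for 15 min at room temperature. Curves came from a four-parameter Hill model.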
Pol kappa inh = qHTS for Inhibitors of Polymerase Kappa | purified Pol kappa, fluorescent DNA synthesis assay, 10 min | actives 0.53% (n = 400,000) | AID 588579, 2011 | Potency, µM (titrated, usually from 107 µM), for the others: at the highest dose activity, negative = inhibition, hits mostly inhibitors; note: % is set by controls: 0 for no effect and ±100 for the full control effect
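Activity was followed as the change in fluorescence between reads at 0 and 10 min after starting the reaction with 50 nM substrate. Beforehand, 10 nM polymerase had been preincubated with compound for 15 min at room temperature.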
POLH inh = qHTS for Inhibitors of Polymerase Eta; recombinant Pol eta, fluorescent DNA replication assay; Potency, µM (series often up to 114 µM), without a hit: top-dose activity change, negative = inhibition, most hits filed as inhibitors; actives 1.2% (n = 390,000); AID 588591, 2011; note: % is set by controls: 0 for no effect and ±100 for the full control effect
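Pol eta (10 nM) was preincubated with compounds for 15 min at room temperature, after which fluorescent replication substrate (50 nM final) was added to start the reaction. Fluorescence was read kinetically at 0 and 10 min.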
* hit, by the source's call; ? = inconclusive; . = no result shown; [ ] = another dose, or the depositor's remark. Calls come from the whole dose curve; as a rule, active = well fitted curve in the direction sought with a large enough effect; inconclusive = small, poorly fitted or top-dose-only effect, or another doubt; inactive = no such curve, though single readings can be large; an effect the other way counts as inactive or inconclusive. Potency is the fitted concentration of half-maximal effect.

SMILES	POLI inh	POLB inh	WRN helicase inh	FEN1 inh	Pol kappa inh	POLH inh
CCN(C(=O)C(=O)c1c(C)[nH]c2ccccc12)c1ccccc1	2%	.	.	-20%	6%	.
Cc1cc2[nH]c(=O)c(=O)[nH]c2cc1S(=O)(=O)N1CCN(c2cccc(Cl)c2)CC1	?	35µM*	2%[11.6 µM]	16%	-18%	0%
N#C/C(=C(/O)COC(=O)CCc1ccc(S(=O)(=O)N2CCOCC2)cc1)c1nc2ccccc2[nH]1	-12%	35µM*	-28%	5%	-23%	14µM*
Cc1cccc(-c2ccc(C=Nc3c(C)n(C)n(-c4ccccc4)c3=O)o2)c1	-8%	-8%	-4%	8%	-7%	-25%
COc1cc(C(=O)N(Cc2ccc(F)cc2)Cc2ccco2)cc(OC)c1OC	25%	-2%	.	10%	-17%	-10%
N#C/C(=C(/O)CSc1nnc(Cc2cccs2)n1C1CCCCC1)c1nc2ccccc2[nH]1	?	18µM*	4%[11.6 µM]	-5%	?	25µM*
Cc1ccc(NC(=O)c2cc(S(=O)(=O)N3CCCC3)cn2C)cc1C	22%	-1%	4%	5%	10%	-4%
CCOc1ccc(-c2cc3nc(C4CCN(C(=O)OC(C)(C)C)CC4)c(C(=O)Nc4ccc(C)cc4C)cn3n2)cc1	1%	7%	.	-1%	-14%	?
COc1ccc(CN2[C@@H](CC(=O)O)c3ccc(/C=C/C(=O)O)cc3S2(=O)=O)cc1	50µM*	.	.	-16%	35µM*	.
COc1ccc(N(C(=O)COc2ccc(Br)cc2)S(=O)(=O)c2ccc(C)cc2)cc1	-4%	0%	.	-3%	-17%	-15%
CC(C)C[C@@H](CN=[N+]=[N-])N1CCN(CCc2ccccc2)CCC1=O	29%	.	.	-8%	-12%	.
Cc1ccc(S(=O)(=O)N2CCN(c3nc(-c4cccs4)nc4ncccc34)CC2)cc1	13%	.	.	6%	1%	.
CN(C)[C@H]1C(=O)C(C(=O)NCN2CCCC2)=C(O)[C@]2(O)C(=O)C3=C(O)c4c(O)cccc4[C@](C)(O)[C@H]3C[C@H]12	.	.	.	.	3.8µM*	.
CCSc1nnc(NC(=O)C2Cc3ccccc3CN2C(=O)c2ccco2)s1 (stereo unspecified)	?	22µM*	?	-11%	?	28µM*
COc1ccc(C(=O)CCC(=O)Nc2cc(Cl)c(O)c(Cl)c2)cc1	45µM*	28µM*	-21%	-16%	?	22µM*
CC(C)n1cc(/C=N/NC(=O)COc2cccc3cccnc23)c2ccccc21	7.9µM*	?	?	0%	-29%	?
O=C(CCc1ccc(O)cc1)c1c(O)cc(O)cc1O	-21%[58.9 µM]	7.1µM*	-3%	?	?	-1%[57.1 µM]
CCc1ccccc1NS(=O)(=O)c1ccc2[nH]cc(C(=O)NCC3CCCO3)c(=O)c2c1 (stereo unspecified)	-10%	17%	-6%	4%	-7%	?
Cc1ccccc1CSCC(=O)NC(=O)NCc1ccco1	32µM*	11µM*	?	-22%	?	?
CCCS(=O)(=O)N1CC(=O)N(c2ccccc2F)C(C)(C(=O)NC2CCCCCC2)C1 (stereo unspecified)	16%	34%	.	3%	7%	13%
COc1ccccc1NCCC(=O)O	-26%	-20%	2%	-12%	-11%	31%
Cc1cc(C(Br)(Br)Br)nc2ccccc12	?	.	.	-17%	-16%	.
O=C(c1ccc(COc2c(F)c(F)c(F)c(F)c2F)o1)N1CCN(Cc2ccc3c(c2)OCO3)CC1	?	45µM*	-23%	-20%	?	?
CCCCCCNC(=O)N[C@@H](C(=O)NCCC[C@H]1CN2C(=NC[C@@H]2Cc2ccccc2)N1CCc1cccc(OC)c1)C(C)C	25µM*	12%	-7%	4%	-7%	-2%
Cc1ccc2ccc3c(c2n1)NS(=O)(=O)c1ccc(C(F)(F)F)cc1-3	?	.	.	-24%	-13%	.
SMILES	POLI inh	POLB inh	WRN helicase inh	FEN1 inh	Pol kappa inh	POLH inh
CN(c1ccc(Cl)cc1)c1cc(=O)n(C)c2ccccc12	6%	-29%	-1%	?	-8%	-10%
Cc1cc(Br)ccc1NC(=O)COC(=O)c1ccccc1OCC(=O)N(C)C	31%	.	.	-1%	9%	.
O=C1SC(SCc2ccccc2)=N/C1=C\c1ccco1	11µM*	35µM*	50µM*	?	32µM*	79µM*
COc1ccc(-c2csc(/C(C#N)=C\c3ccc(O)c([N+](=O)[O-])c3)n2)cc1OC	-8%	-11%	?	-32%	-9%	8%
C=CCc1ccccc1OCCSc1nc(-c2cccs2)nc2cc(=O)[nH]n12	?	25µM*	.	-24%	?	79µM*
COc1cccc(/C(O)=C/c2nc3ccc(C(=O)NCCc4cccc(C)c4)cc3[nH]c2=O)c1	14%	-2%	71µM*	-1%	-9%	-18%
O=C(NCc1ccccc1)c1cnc2sc(N3CCCC3)nn2c1=O	-6%	-11%	.	-1%	-5%	-3%
CC(C)c1ccc(-c2noc(SCC(=O)N3CCN(c4ccccc4F)CC3)n2)cc1	29%	?	.	2%	-16%	-18%
O=C1C=CC(=O)N1c1cccc(-c2ccccc2)c1	?	0%	32µM*	1%	-15%	?
Cc1nc(SCC(=O)c2ccccc2)c(C#N)c(-c2ccco2)c1C(=O)NCc1ccco1	?	4%	?	7%	?	20µM*
COc1ccc(-c2nc3ccc(NC(=O)COC(C)=O)cc3c(=O)n2Cc2ccccc2)cc1COc1ccc(NC(C)=O)cc1	?	.	.	-23%	-10%	.
COc1ccc(/C=C2\SC(N)=NC2=O)cc1Br	?	40µM*	-32%	-2%	-20%	?
C[C@@H]1CC2[C@@H]3C[C@H](F)C4=CC(=O)C(Cl)=C[C@]4(C)[C@@]3(F)[C@H](O)C[C@]2(C)[C@@]1(O)C(=O)CO (stereo partly specified)	.	.	.	.	7%[19.4 µM]	.
O=C1C2C(c3ccccc3)CC=CC2C(c2cccc([N+](=O)[O-])c2)N1Cc1ccccc1 (stereo unspecified)	-13%	.	.	12%	-1%	.
N#Cc1cccc(NC(=O)CSc2sc3c(O)cc(=O)[nH]c3c2C#N)c1	?	?	?	?	?	50µM*
CCCCNC(=O)CSc1nc2cc3c(cc2c(=O)n1CCCC(=O)NCc1ccc2c(c1)OCO2)OCO3	89µM*	38%	.	-9%	-5%[60.1 µM]	-5%
COc1cccc(CNC(=O)c2cc(C)nc3c2c(C)nn3-c2cccc(F)c2)c1	1%	1%	.	-14%	-5%	-13%
CCCn1c2ccccc2c2cnn(CC(=O)NCCCN(Cc3ccccc3)C(C)C)c(=O)c21	15%	42%	.	?	-1%	-2%
